Only some compounds are listed: those with a hit (about 2.5% of all), similar ones and a draw of the others.
WRN inhibitor: inhibitors of human WRN helicase; WRN helicase unwinding, fluorescent forked duplex, kinetic; Potency, µM (series often up to 114 µM), usual class: inhibitors; 360,000 compounds, 0.46% hits; also: nearly all actives have a fitted effect of over 55% in size
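WRN at 20 nM final was preincubated with compound for 15 min at room temperature; reaction started with 100 nM forked duplex oligonucleotide carrying fluorophore and quencher plus 2 mM ATP (final). Unwinding followed kinetically by red fluorescence (ex 525/em 598 nm).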
L3MBTL1 inh-1: inhibitors of human L3MBTL1 | AlphaScreen L3MBTL1–H3K9me1 peptide binding | Potency, µM (highest dose often 57.1 µM), most hits filed as inhibitors | 230,000 compounds, 0.66% hits; also: nearly all actives have a fitted effect of over 60% in size
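Displacement of a biotinylated histone H3(1-15) peptide monomethylated at Lys9 (75 nM) from L3MBTL1 (50 nM) was measured by AlphaScreen after a 30 min room-temperature compound incubation; cefsulodin titration served as intraplate control.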
Pol eta inh: inhibitors of human DNA polymerase eta | Potency, µM (highest dose often 114 µM), usual class: inhibitors | AID 588591 | 390,000 compounds, 1.2% hits | Q9Y253 | recombinant Pol eta, fluorescent DNA replication assay
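Fluorescent replication assay: 50 nM final substrate added after a 15 min room-temperature compound preincubation with 10 nM enzyme. Signal taken at 0 min and again at 10 min.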
Pol beta inh: inhibitors of human DNA polymerase beta; Potency, µM (doses to about 114 µM), hits mostly inhibitors; Pol beta primer extension/strand displacement, fluorescence kinetic; AID 485314; 340,000 compounds, 1.3% hits
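Values derive from four-parameter Hill fits of normalized kinetic data: reads at 0 and 10 min following addition of 50 nM substrate to 10 nM Pol beta preincubated 15 min with compound.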
Pol iota inh: inhibitors of human DNA polymerase iota | 390,000 compounds, 1% hits | AID 588590 | Pol iota fluorescent replication assay, 10 min | Q9UNA4 | Potency, µM (highest dose often 115 µM), actives largely listed as inhibitors
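Fluorescent replication assay read twice, at 0 min and 10 min after adding 50 nM (final) substrate. Enzyme (10 nM) and compounds were first incubated 15 min at room temperature; enzyme-free buffer wells were negative controls.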
Pol kappa inh: blocks human DNA polymerase kappa activity. purified Pol kappa, fluorescent DNA synthesis assay, 10 min. Potency, µM (highest dose often 107 µM), actives largely listed as inhibitors. 400,000 compounds, 0.53% hits. AID 588579
Target sequence (Q9UBT6 whole entry, looked up): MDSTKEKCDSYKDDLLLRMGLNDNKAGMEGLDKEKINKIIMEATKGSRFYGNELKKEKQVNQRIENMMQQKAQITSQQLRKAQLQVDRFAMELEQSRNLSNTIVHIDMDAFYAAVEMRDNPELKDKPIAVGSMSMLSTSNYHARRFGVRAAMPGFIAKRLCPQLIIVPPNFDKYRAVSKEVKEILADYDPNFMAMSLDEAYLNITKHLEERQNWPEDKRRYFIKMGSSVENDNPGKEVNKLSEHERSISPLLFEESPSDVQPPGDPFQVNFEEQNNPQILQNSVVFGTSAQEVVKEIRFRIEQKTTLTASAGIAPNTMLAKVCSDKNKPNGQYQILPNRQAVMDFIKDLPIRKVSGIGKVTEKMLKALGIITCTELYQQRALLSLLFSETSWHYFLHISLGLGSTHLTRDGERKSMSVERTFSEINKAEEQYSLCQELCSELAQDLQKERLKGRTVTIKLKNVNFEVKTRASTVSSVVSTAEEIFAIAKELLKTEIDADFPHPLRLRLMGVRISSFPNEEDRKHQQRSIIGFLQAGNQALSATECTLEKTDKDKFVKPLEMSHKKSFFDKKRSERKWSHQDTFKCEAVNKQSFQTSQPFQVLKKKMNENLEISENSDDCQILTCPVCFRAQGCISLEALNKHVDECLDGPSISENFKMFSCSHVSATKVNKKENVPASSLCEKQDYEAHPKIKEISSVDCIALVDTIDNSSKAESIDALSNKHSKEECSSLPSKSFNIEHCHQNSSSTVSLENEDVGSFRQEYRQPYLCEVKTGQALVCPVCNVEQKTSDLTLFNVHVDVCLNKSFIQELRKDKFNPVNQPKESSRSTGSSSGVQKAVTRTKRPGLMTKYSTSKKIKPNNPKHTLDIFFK
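Kinetic fluorescence readout at 0 and 10 min followed reaction start with substrate at 50 nM final. Beforehand, enzyme (10 nM Pol kappa) stood 15 min with compound at room temperature; buffer-only wells were negative controls.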
L3MBTL1 inh-2: blocks human L3MBTL1 methyl-lysine binding | shares compounds with L3MBTL1 inh-1 | L3MBTL1 methyl-lysine binding inhibition, biochemical qHTS | Potency, µM, usual class: inhibitors | 500 compounds, 91% hits; also: nearly all actives have a fitted effect of over 70% in size
AlphaScreen ctr2: interferes with AlphaScreen signal in L3MBTL1 counterscreen; Potency, µM (titrated, usually from 57.1 µM), usual class: inhibitors; shares compounds with L3MBTL1 inh-1; 500 tested, under 10 active; AlphaScreen counterscreen, signal inhibition
Hits are given with their value; n = inactive; u = inconclusive; x = no result shown; [ ] = remark or other dose. Calls follow the shape of the dose curve; as a rule, active = well fitted curve in the direction sought with a large enough effect; inconclusive = small, poorly fitted or top-dose-only effect, or another doubt; inactive = no such curve, though single readings can be large; an effect the other way counts as inactive or inconclusive.

SMILES	WRN inhibitor	L3MBTL1 inh-1	Pol eta inh	Pol beta inh	Pol iota inh	Pol kappa inh	L3MBTL1 inh-2	AlphaScreen ctr2
O=[N+]([O-])c1cc(S(=O)(=O)Nc2ccc(Cl)cc2)ccc1N/N=C/c1ccncc1	n	n	n	n	n	n	x	x
O=C(Cn1c(=O)n(Cc2ccco2)c(=O)c2c3c(sc21)CCCCC3)c1ccccc1	u	35.5µM	u	10µM	u	n	3.77	n
COC(=O)/C(C#N)=C/c1ccc(OC(=O)c2ccccn2)cc1	n	15.8µM	n	n	n	n	u	n
Nc1nc(-c2ccccn2)nc(N)c1Cc1c(F)cccc1Cl	n	3.55µM	n	n	n	n	10.6	n
CNc1nc(C(=O)O)nc(N2CCOCC2)n1	n	20µM	n	n	n	n	u	u
CC(C)n1c(=O)[nH]c2ccccc21	n	n	n	n	n	n	x	x
NS(=O)(=O)c1ccc(CCNC(=O)CN2CCN(Cc3cccc(C(F)(F)F)c3)CC2)cc1	n	x	n	n	n	n	x	x
COc1ccc(N2Cc3cccc(C(=O)NC(C)CCc4ccco4)c3C2=O)cc1 (stereo not given)	35.5µM	14.1µM	22.4µM	7.94µM	u	u	2.67	n
CC(=O)Oc1cccc(N2C(=O)c3cccc4c([N+](=O)[O-])ccc(c34)C2=O)c1	n	n	n	n	n	n	x	x
COc1cccc(CNC(=O)CCC(=O)n2ncc3cc(C)ccc32)c1OC	n	n	n	n	n	n	x	x
O=C(CCCSc1ccccc1)Nc1nc(-c2ccco2)c(-c2ccco2)s1	u	22.4µM	u	u	u	u	23.8	u
COc1cnc(-c2ccccn2)nc1N(C)C	n	3.98µM	n	n	n	n	6.7	n
O=C(O)c1cc(Cl)c2c(c1)[C@@H]1C=CC[C@@H]1[C@H](c1ccc(S(=O)(=O)N3CCOCC3)cc1)N2	28.2µM	22.4µM	28.2µM	31.6µM	u	u	26.7	u
Cc1nnc(NC(=O)C2CCN(S(=O)(=O)c3ccc(F)c(Cl)c3)CC2)o1	n	35.5µM	n	x	n	n	u	n
CCN1C[C@@H]2[C@@H]3C(=O)N(Cc4ccccc4)C(=O)[C@@H]3[C@](Cc3ccccc3)(C1=O)N2C(=O)c1ccc(C)cc1	n	x	n	x	n	n	x	x
C/C=C/c1ccc(O)c(OC)c1	n	n	n	x	n	n	x	x
CCOc1ccccc1-n1nnnc1SCC(=O)NC(=O)NCc1ccco1	n	25.1µM	u	22.4µM	u	u	21.2	n
COC(=O)[C@H](Cc1ccccc1)NC(=O)c1cc(COc2c(F)cccc2F)on1	n	x	n	n	n	n	x	x
Cc1nnc(N/N=C/c2ccc(Br)cc2)n1N	n	n[2.29 µM]	n	n	u	n	x	x
O=C(CC(c1ccc(F)cc1)c1ccco1)N1CCCC1 (stereo not given)	n	n	n	n	n	n	x	x
Cc1ccccc1Nc1nnc(SCC(=O)NC(=O)NCc2ccco2)s1	n	28.2µM	u	u	22.4µM	u	9.47	n
CCOC(=O)C(C)Sc1nc(-c2ccccn2)ncc1OC (stereo not given)	n	25.1µM	n	n	n	n	26.7	u
O=C(CNC(=O)Cc1ccccc1)N=Nc1c(O)[nH]c2ccccc12	n	x	n	n	n	n	x	x
CN(C)c1ccc(/C=C/c2ccncc2)cc1	u	n[11.4 µM]	n	n	n	n	x	x
Cc1ccc(NC(=S)Nc2cccc3cnccc23)cc1	n	x	n	n	n	n	x	x
SMILES	WRN inhibitor	L3MBTL1 inh-1	Pol eta inh	Pol beta inh	Pol iota inh	Pol kappa inh	L3MBTL1 inh-2	AlphaScreen ctr2
O=S1(=O)Nc2c(ccc3cccnc23)-c2ccccc21	n	11.2µM	n	n	u	n	2.99	9.47µM
O=C(N/N=C/c1ccco1)c1cccc(N2CCCC2=O)c1	n	n	u	u	u	n	x	x
Cc1ccc2c(C(=O)CN3CCSCC3)c(C)[nH]c2c1	n	n	n	n	n	n	x	x
O=C(N/N=C/c1cc(Cl)cc([N+](=O)[O-])c1O)C1CC1	n	n	n	u	u	n	x	x
CCc1ccc(N(C(=O)c2csnn2)C(C(=O)NC(C)(C)C)c2ccncc2)cc1 (stereo not given)	n	n	n	n	n	n	x	x
Oc1c(C(Nc2cccc(C(F)(F)F)c2)c2ccncc2)ccc2cccnc12 (stereo not given)	n	22.4µM	n	n	n	n	21.2	n
CCCC(=O)N(c1ccc2oc(=O)sc2c1)S(=O)(=O)c1cccs1	u	n	n	n	n	n	x	x
O=C(/C=C/c1ccco1)N1CCN(S(=O)(=O)c2cccc([N+](=O)[O-])c2)CC1	n	n	n	x	n	n	x	x
O=C(O)/C=C\C(=O)Nc1ccc(N2CCN(c3ccc(Cl)c(Cl)c3)CC2)cc1	n	25.1µM	n	n	n	n	13.4	u
CN(C)C(=O)c1ccc(-c2cc(C(F)(F)F)n(C)n2)s1	n	n	n	n	n	n	x	x
COc1cc2c(cc1OC)CN(Cc1nc3ccsc3c(=O)[nH]1)CC2	n	25.1µM	17.8µM	u	u	u	21.2	n
CC(=O)c1ccc(NC(=O)CSc2nnc(-c3ccco3)c(-c3ccco3)n2)cc1	31.6µM	25.1µM	22.4µM	20µM	u	14.1µM	15	u
O=C(CSc1nnc(-c2ccco2)o1)c1ccc[nH]1	n	28.2µM	u	14.1µM	14.1µM	u	18.9	n
COc1ccc(C(=O)COC(=O)C(CCCCN2C(=O)C3C4C=CC(C4)C3C2=O)N2C(=O)C3C4C=CC(C4)C3C2=O)cc1 (stereo not given)	n	n	n	n	n	n	x	x
Cc1cc(=O)c2cc3nc(-c4cccnc4)oc3c(Br)c2o1	x	31.6µM	x	39.8µM	x	x	5.97	n
CC(C)(C)C1CCc2c(sc3nc(-c4cc5cc(Cl)ccc5oc4=O)[nH]c(=O)c23)C1 (stereo not given)	x	x	n	n	u	n	x	x
COc1ccc(S(=O)(=O)N(C)C)cc1NC(=O)Cc1ccc(S(=O)(=O)N2CCOCC2)s1	n	n	n	x	n	n	x	x
CSCCC(NS(=O)(=O)c1ccc(C)c(C(=O)O)c1)C(=O)O (stereo not given)	n[11.6 µM]	8.91µM	u	25.1µM	n	n	u	n
Cc1cc(C(=O)O)ccc1-c1ccc(/C=C2\NC(=O)N(Cc3ccccc3Cl)C2=O)o1	50.1µM	17.8µM	4.47µM	14.1µM	5.62µM	22.4µM	7.52	n
O=C(NCCO)c1ccc(CSc2nc3ccccc3[nH]2)cc1	n	n	n	n	n	n	x	x
Cc1ccc2nc(NC(=O)C3CCN(S(=O)(=O)c4cc([N+](=O)[O-])ccc4Cl)CC3)sc2c1	u	10µM	u	14.1µM	44.7µM	u	9.47	n
COC(=O)c1ccc2cc(OC)c(OC)cc2c1	n	x	n	x	x	x	x	x

Assay outcomes as filed in PubChem.
